# Assay outcomes (PubChem)
# HCMV inh = blocks human cytomegalovirus replication; HFF cells, HCMV-luciferase reporter, 72 h; active compounds read low; activity change, negative = inhibition, % at 57.5 µM; 410,000 compounds, 4.5% hits; in the data active means activity change below about -60%; inconclusive means no clear call, values can overlap the other calls; inactive means above about -39%
#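 Human foreskin fibroblasts infected with luciferase-reporter HCMV at MOI 1 PFU/cell, compounds at two doses. Luciferase measured 72 h post infection; normalized to buffer-only basal and Salinomycin (10uM) controls.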
# VACV mCherry inh = vaccinia inhibition (mCherry reporter) | Vaccinia virus mCherry reporter infection, fluorescence | Potency, µM (series often up to 36.5 µM), inactives show top-dose activity change, negative = inhibition, most hits filed as inhibitors | 310,000 compounds, 0.63% hits; calls by dose curve; tested in A549 cells; further: potency means the concentration at half of the fitted maximal effect; nearly all actives have a fitted effect of over 35% in size
# HCV inh = blocks hepatitis C virus; Potency, µM (titrated, usually from 41.8 µM), without a hit: top-dose activity change, negative = inhibition, hits mostly inhibitors; AID 651820; Huh7.5.1 HCVcc-Cre infection, luciferase reporter, 44 h; 340,000 compounds, 3.4% hits; active means well fitted inhibition curve with a large enough effect; inconclusive means small, poorly fitted or top-dose-only effect, or another doubt; inactive means no such curve, though single readings can be large or run the other way; further: potency means the concentration at half of the fitted maximal effect
#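 HCVcc-Cre virus at an moi near 0.5 was added right after compound to cells cultured 4 h from seeding (1,000 cells/well). Luciferase activity was determined 44 h later, 15 min after substrate addition at RT.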
# LASV entry inh = Lassa virus entry inhibition; AID 540256; 300,000 compounds, 1.2% hits; Potency, µM (titrated, usually from 37.9 µM), without a hit: top-dose activity change, negative = inhibition, hits mostly inhibitors; Lassa virus pseudotype entry inhibition, cell reporter; calls by dose curve; tested in HEK293 cells; further: potency means the concentration at half of the fitted maximal effect; nearly all actives have a fitted effect of over 50% in size
# Vaccinia Venus = vaccinia inhibition (Venus reporter); AID 720580; 330,000 compounds, 0.46% hits; Vaccinia virus Venus reporter expression, fluorescence; Potency, µM (highest dose often 36.5 µM), for the others: at the top dose activity change, negative = inhibition, most hits filed as inhibitors; calls by dose curve; tested in A549 cells; further: potency means the concentration at half of the fitted maximal effect; nearly all actives have a fitted effect of over 30% in size
# MARV entry inh = Marburg virus entry inhibition | Marburg virus pseudotyped entry inhibition, cell reporter | Potency, µM (top dose mostly 37.8 µM), for the others: top-dose activity change, negative = inhibition, usual class: inhibitors | 300,000 compounds, 1.8% hits; calls by dose curve; tested in HEK293 cells; further: potency means the concentration at half of the fitted maximal effect
# * marks the source's active call; other numbers are inactive results; i = inactive; ? = inconclusive; nt = no result shown; + = active, no number; [ ] = remark or other dose. In the library only some 7.8% were active in any assay of this set; here they are far more common. On the % scale 0 is the no-effect control and ±100 the full control effect.
SMILES,HCMV inh,VACV mCherry inh,HCV inh,LASV entry inh,Vaccinia Venus,MARV entry inh
C=CCN=C1NN=C(c2cc(C)n(CC=C)c2C)CS1,-88.2*,-1.1%,?,?,-0.9%,?
O=[N+]([O-])c1ccc(S(=O)(=O)Nc2nc3ccccc3nc2Nc2ccccc2)cc1,-80.5*,7.0%,?,-20.8%,-3.8%,?
O=C(Cn1c(=O)n(CCCS(=O)(=O)C2CCCCC2)c(=O)c2ccccc21)Nc1ccc(F)c(Cl)c1,-0.6,-6.7%,nt,1.6%[46.1 µM],-4.7%,1.1%[46.1 µM]
CCN(c1ccccc1)S(=O)(=O)c1ccc2[nH]cc(C(=O)NC3CCCCC3)c(=O)c2c1,-101.8*,-22.7%,nt,?,-8.7%,nt
CCOC(=O)c1ccc(Nc2nc3nonc3nc2Nc2cccc(C)c2C)cc1,-97.2*,?,nt,?,?,?
Cc1c([N+](=O)[O-])cnc2ccccc12,nt,i,nt,nt,-16.5%,nt
COc1ccc(-c2sc3ccc(OC)cc3c2-c2ccc(O)cc2)cc1,?,?,8.91µM*,nt,?,nt
COc1cccc(C=NNC(=O)c2ccncc2)c1O,6.0,1.58µM*,?,?,?,?
Cc1ccc(C)c(N2CCN(c3nc4ccccc4n4nnnc34)CC2)c1,117.7,-5.0%,nt,21.6%[46.1 µM],14.0%,?
CCCCCCC(=O)Nc1ccc(C(=O)N/N=C/c2cccnc2)cc1,10.0,-12.6%,-18.2%,-1.0%,-6.6%,-19.0%
COCCNC(=S)N/N=C(\C)c1ccc2cc(OC)ccc2c1,-74.9*,?,?,8.2µM*,-24.5%,?
COc1cc(OC)cc(-c2sc3ccc(OC)cc3c2-c2ccc(O)cc2)c1,-33.8,?,?,nt,?,nt
COCc1nnc(NC(=O)C2CCN(C(=O)c3ccccc3)CC2)s1,nt,-19.5%,nt,nt,-10.7%,nt
O=NN(CC(=O)NNc1ccccc1)CC(=O)NNc1ccccc1,10.6,29.5%,nt,nt,-2.8%,nt
CCC(c1nnnn1C1CCCC1)N(Cc1cccs1)Cc1cc2cc(C)ccc2[nH]c1=O (stereo unspecified),?,nt,-6.2%,?,-21.6%,?
CC(OC(=O)/C=C/c1ccc2ccccc2n1)C(=O)N(C)c1ccccc1 (stereo unspecified),-34.9,nt,?,nt,nt,nt
CCC(CO)Nc1nc(CN2CCCCC2)nc2scc(-c3ccccc3)c12 (stereo unspecified),-68.9*,i,?,-25.9%[46.1 µM],-23.8%,?
COc1ccccc1Oc1ccc(Oc2ccccc2OC)cc1,-19.3,?,-4.7%,?,4.2%,10µM*
Cc1cc2c(cc1C)N[C@]1(C[C@H]3CCCC(=O)N4CC[C@@H](C1)[C@@H]34)C(=Nc1ccccc1C)N2,nt,-19.6%,nt,nt,-9.9%,nt
COC(=O)c1sc(NC(=O)c2cc(-c3ccccc3)nc3ccccc23)c(C#N)c1C,-97.5*,15.8µM*,11.2µM*,?,?,?
CC1CCN(CCCNC(=O)c2ccc3c(=O)n(CCc4ccccc4)c(=O)[nH]c3c2)CC1,61.9,nt,8.91µM*,7.7%,nt,?
COc1ccc(C(=O)Nc2ccccc2C(=O)N/N=C/c2ccccn2)cc1OC,-109.2*,?,?,10µM*,?,?
O=C(CCc1nc2ccccc2s1)N1CCOc2ccc(CN3CCc4sccc4C3)cc2C1,nt,-16.0%,nt,nt,-0.4%,nt
CC(NCc1ccccc1O)C12CC3CC(CC(C3)C1)C2 (stereo unspecified),-86.9*,nt,-4.7%,nt,nt,nt
COC(=O)N1[C@H]2CC[C@@]3(C)CC(=O)C[C@]1(C)C3c1ccccc12,nt,nt,nt,nt,nt,-9.8%[14.2 µM]
SMILES,HCMV inh,VACV mCherry inh,HCV inh,LASV entry inh,Vaccinia Venus,MARV entry inh
c1cnc(N2CCN(Cc3c[nH]c4ccccc34)CC2)nc1,-4.6,nt,-5.6%,-5.3%,12.6µM*,?
COc1cc(OC)c(NC(=O)Nc2c(C)n(C)n(-c3ccccc3)c2=O)cc1Cl,-10.4,-13.4%,nt,-7.4%[46.1 µM],-6.2%,-13.6%[46.1 µM]
COc1ccc(-c2cc(=O)oc3cc(O)ccc23)cc1,-96.0*,-8.0%,-2.4%,?,-19.3%,-29.8%[46.1 µM]
O=C(O)c1ccc(N/N=C/c2ccc3c(c2)OCO3)cc1,-72.5*,-17.1%,-3.3%,?,-11.9%,?
COc1ccc(/C=C/C(=O)c2c(O)ccc3c(C)cc(=O)oc23)cc1,-77.7*,nt,?,nt,nt,nt
O=C(NCCN1CCN(C(=O)c2ccc(Br)cc2)CC1)c1ccc(Br)cc1,-66.3*,-12.9%,?,-21.3%[46.1 µM],-10.2%,-0.7%[46.1 µM]
Cc1cccc(NC(=O)c2ccc(N(Cc3ccccc3)S(C)(=O)=O)cc2)c1,-66.0*,-16.7%,nt,?,2.0%,nt
O=C(NC(=S)Nc1nc(-c2ccccc2)cs1)c1cccnc1,16.7,?,6.2%,13.8%,-25.7%,-3.2%[46.1 µM]
O=C1CC(c2nc3ccccc3n2Cc2c(F)cccc2Cl)CN1c1cccc(C(F)(F)F)c1 (stereo unspecified),-33.6,0.2%,nt,?,-3.8%,-1.7%[46.1 µM]
COc1ccc(Cn2ccc3nc(C)c(C(=O)Nc4ccc(OC(F)(F)F)cc4)cc3c2=O)cc1,-19.4,-20.7%,nt,-22.7%[46.1 µM],?,nt
CC1(C)NC(=O)N(CCCCOc2ccc(Cl)cc2C=O)C1=O,-60.0*,-5.1%,-14.9%,nt,-21.7%,nt
Cc1ccc(NC(=O)O/N=C/c2c(C)nn(C(C)(C)C)c2C)cc1Cl,-86.1*,i,-10.0%,?,-11.7%,?
O=[N+]([O-])c1cc(S(=O)(=O)c2ccc(N3CCCCC3)c([N+](=O)[O-])c2)ccc1N1CCCCC1,-20.2,-21.6%,?,-12.4%,-15.6%,?
COc1ccccc1NS(=O)(=O)c1cc([N+](=O)[O-])ccc1N/N=C/c1c[nH]c2ccccc12,-31.1,nt,15.8µM*,-3.9%,nt,?
Cc1ccccc1C(=O)c1cccn1CC(=O)NCCCN1CCCCC1,-11.2,-2.1%,23.7%,-9.3%[46.1 µM],-13.0%,-29.5%[46.1 µM]
Cc1cc(C(=O)CSc2n[nH]c(N)n2)c(C)n1-c1ccccc1,74.7,nt,11.2µM*,-34.1%,nt,-4.7%
Cc1ccc(CSc2nc3ccccc3c(=O)n2C)cc1,-65.4*,-17.0%,?,-14.6%,-11.5%,?
CCOc1ccc(NC(=O)Cc2csc(COc3cccc(C)c3)n2)cc1,17.6,-11.4%,nt,-3.9%[46.1 µM],-1.4%,0.4%[46.1 µM]
O=C(CCS(=O)(=O)c1nc(-c2cccs2)cc(C(F)(F)F)n1)Nc1ccc(Br)cc1,-97.7*,-12.2%[7.34 µM],nt,-23.9%[46.1 µM],-15.8%[7.34 µM],?
c1ccc(Cc2nnc(-c3ccccc3)o2)cc1,-96.3*,-6.4%,7.9%,-26.1%,-18.1%,?
CCOc1ccc(-c2csc(/C(C#N)=C/c3ccc(Br)cc3)n2)cc1,-10.5,-13.2%,nt,4.8%[46.1 µM],-3.6%,nt
CCOc1ccccc1N1C(=O)NC(=O)/C(=C/c2ccc3c4c(cccc24)CC3)C1=O,48.9,nt,16.2%,-8.3%,-11.3%,1.8%
C=C1CCC[C@]2(C)C[C@H]3OC(=O)C(CN4CCCCC4CO)[C@H]3CC12 (stereo partly specified),-92.1*,3.16µM*,-16.9%,-24.6%,2.51µM*,11.2µM*
